The test has as its target T1, Methionyl-tRNA synthetase, putative (Leishmania donovani (strain BPK282A1)) (UniProt E9BF75).
T1 sequence (whole entry): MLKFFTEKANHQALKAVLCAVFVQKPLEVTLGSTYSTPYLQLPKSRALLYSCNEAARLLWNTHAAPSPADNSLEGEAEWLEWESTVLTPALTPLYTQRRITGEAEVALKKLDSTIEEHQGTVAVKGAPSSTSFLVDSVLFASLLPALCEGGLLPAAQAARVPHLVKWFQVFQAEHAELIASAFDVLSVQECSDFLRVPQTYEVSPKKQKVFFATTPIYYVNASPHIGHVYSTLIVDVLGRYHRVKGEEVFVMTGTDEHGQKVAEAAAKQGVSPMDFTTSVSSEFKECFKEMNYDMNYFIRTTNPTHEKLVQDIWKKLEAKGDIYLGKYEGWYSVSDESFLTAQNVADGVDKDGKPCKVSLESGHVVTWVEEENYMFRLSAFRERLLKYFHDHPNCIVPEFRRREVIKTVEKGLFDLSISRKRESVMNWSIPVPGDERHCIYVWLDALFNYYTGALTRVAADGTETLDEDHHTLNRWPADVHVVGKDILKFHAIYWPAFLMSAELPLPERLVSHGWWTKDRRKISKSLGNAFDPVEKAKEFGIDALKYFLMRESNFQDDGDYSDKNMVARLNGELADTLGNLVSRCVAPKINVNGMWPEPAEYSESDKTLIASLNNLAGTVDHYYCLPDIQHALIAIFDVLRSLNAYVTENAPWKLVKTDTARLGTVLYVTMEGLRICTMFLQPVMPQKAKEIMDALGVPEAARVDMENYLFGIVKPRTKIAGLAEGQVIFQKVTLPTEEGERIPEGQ
In words: Leishmania donovani Methionine tRNA synthetase (LdMetRS):v7. Dose response assay. On the set-up: conc 80 nM, time 150 minutes. It is filed as functional.

A value given as a limit tells only on which side of the number the result lay.

`Cn1ncc2c(NCCO)nc(NC3CCOCC3)nc21` yielded a PXC50 (MAX_EFFECT 17.34104046) of less than 4.

Consider `Nc1nc(-c2ccccc2)cn1NC(=O)Nc1ccccc1F`, for which the PXC50 (MAX_EFFECT 18.14814815) was less than 4.

As to `CC(NCc1cc(Cl)cc(Cl)c1)C1CCS(=O)(=O)CC1` (configuration not stated), where the note is “MAX_EFFECT 19.31166348”, the PXC50 is less than 2.7.

`Cc1cnn(C)c1CNCc1cc(Cl)cc(Cl)c1` registered a PXC50 (MAX_EFFECT 20.07648184) of less than 2.7.

`Clc1cc(Cl)cc(CNCc2ncc[nH]2)c1`: under “MAX_EFFECT 20.45889101”, the PXC50 is less than 2.7.

Consider `Cc1cnn(C)c1CNc1cc(Cl)cc(Cl)c1`, for which the PXC50 (MAX_EFFECT 23.51816444) was less than 2.7.

On to `Cc1cc(CNCc2cc(Cl)cc(Cl)c2)no1`, for which the PXC50 (MAX_EFFECT 24.66539197) was less than 2.7.

`Clc1cc(Cl)cc(CNCc2c[nH]cn2)c1` returned a PXC50 (MAX_EFFECT 24.66539197) of less than 2.7.

Compound `Clc1cc(Cl)cc(NCc2ccc3[nH]ncc3c2)c1` yielded a PXC50 (MAX_EFFECT 28.48948375) of less than 2.7.

For `OCCCNc1ccnc(Nc2cccc(F)c2)n1`, for the setting “MAX_EFFECT 28.51637765”, the PXC50 was less than 4.

On to `Oc1ccccc1-c1nc(Nc2ccccc2Cl)c2ccccc2n1`, for which the PXC50 (MAX_EFFECT 30.74074074) is less than 4.

The compound `COc1ccccc1NC(=O)NCC1CCCCC1` gave a PXC50 (MAX_EFFECT 34.20560748) of less than 4.

On to `Clc1cc(Cl)cc(CNCc2ccncc2)c1`, for which the PXC50 (MAX_EFFECT 36.1376673) was less than 2.7.

The compound `CC(NCc1cc(Cl)cc(Cl)c1)C1CCCN(C(=O)OC(C)(C)C)C1` (configuration not stated) returned a PXC50 (MAX_EFFECT 36.52007648) of less than 2.7.

Turning to `COc1cccc(NC(=O)N2CCCc3ccccc32)c1`, for the setting “MAX_EFFECT 45.28301887”, the PXC50 is less than 4.

The compound `C[C@@H](CO)Nc1nc(Nc2ccc(F)c(F)c2)nc2c1cnn2C` yielded a PXC50 (BOTTOM 0.900407202, HILLSLOPE 1.012545194, MAX_EFFECT 78.11320755, TOP 96.15766895) of 4.67.

Where the note is “BOTTOM 1.104460677, HILLSLOPE 1.218727258, MAX_EFFECT 102.5925926, TOP 101.9327021”, `O=c1nc(NCCCNC2CCOc3c(Cl)cc(Cl)cc32)[nH]c2ccccc12` (configuration not stated) came in with a PXC50 of 6.05.

For the setting “BOTTOM 2.684604701, HILLSLOPE 0.866541634, MAX_EFFECT 62.24299065, TOP 102.5858947”, `OCCNc1ccnc(Nc2ccc(F)c(F)c2)n1` came in with a PXC50 of 4.2.

In the case of `Cn1ncc2c(NCCO)nc(Nc3ccc(F)cc3)nc21`, the PXC50 (BOTTOM 3.895127381, HILLSLOPE 1.044427324, MAX_EFFECT 67.40740741, TOP 80.2965153) was 4.65.

`Clc1cc(Cl)cc(NCc2ccncc2)c1` came in with a PXC50 (BOTTOM -1.202484297, HILLSLOPE 0.574759938, MAX_EFFECT 66.34799235, TOP 100.0) of 3.3.

The compound `Cc1noc(CCNc2nc(NCCO)c3cnn(C)c3n2)n1` came in with a PXC50 (MAX_EFFECT 0.580270793) of less than 4.

`CCn1c(NC(=O)Nc2ccccc2OC)nc2ccccc21` displayed a PXC50 (MAX_EFFECT 1.111111111) of less than 4.

As for `NS(=O)(=O)c1cccnc1Nc1ccc(F)cc1`, where the note is “MAX_EFFECT 1.518026565”, the PXC50 is less than 4.

Compound `CN(CCO)c1ccnc(Cl)n1` returned a PXC50 (MAX_EFFECT 1.682242991) of less than 4.

In the case of `COc1cccc(NC(=O)Nc2ccccc2OC)c1`, the PXC50 (MAX_EFFECT 2.056074766) was less than 4.

The compound `Cn1ncc2c(NC3COC3)nc(Nc3ccc(F)c(F)c3)nc21` had a PXC50 (MAX_EFFECT 2.264150943) of less than 4.

`C[C@@H](CO)Nc1nccc(Nc2ccc(F)c(F)c2)n1` came in with a PXC50 (MAX_EFFECT 2.697495183) of less than 4.

Turning to `COC(=O)c1ccc(OC)c(NC(=O)N2CCOc3ccccc32)c1`, the PXC50 (MAX_EFFECT 3.018867925) was less than 4.

As for `Cn1ncc2c(NCCO)nc(NCc3ccccc3)nc21`, the PXC50 (MAX_EFFECT 4.528301887) is less than 4.

As to `COc1ccccc1NC(=O)Nc1cnccc1OC`, the PXC50 (MAX_EFFECT 4.905660377) was less than 4.

The compound `CC(C)Nc1nc(NCCO)c2cnn(C)c2n1` registered a PXC50 (MAX_EFFECT 5.313092979) of less than 4.

On to `Cn1ncc2c(NCCO)nc(N3CCOCC3)nc21`, for which the PXC50 (MAX_EFFECT 5.69259962) is less than 4.

Where the note is “MAX_EFFECT 6.165703276”, `CN1CCN(c2nc(NCCO)c3cnn(C)c3n2)CC1` yielded a PXC50 of less than 4.

Compound `NS(=O)(=O)c1cccnc1NC1CCCC1` returned a PXC50 (MAX_EFFECT 6.986027944) of less than 4.

`NS(=O)(=O)c1cccnc1NC1CCCCC1` showed a PXC50 (MAX_EFFECT 6.986027944) of less than 4.

For `Cn1ncc2c(NCCO)nc(NCCCO)nc21`, the PXC50 (MAX_EFFECT 7.543520309) is less than 4.

Take `CCn1c(NC(=O)Nc2ccccc2C)nc2ccccc21`: under “MAX_EFFECT 7.777777778”, the PXC50 is less than 4.

For the compound `Cn1ncc2c(NCCO)nc(NCC3CCCO3)nc21` (configuration not stated), the PXC50 (MAX_EFFECT 7.969639469) is less than 4.

`CN(CCO)c1nc(NCCO)c2cnn(C)c2n1` showed a PXC50 (MAX_EFFECT 9.248554913) of less than 4.

Under “MAX_EFFECT 9.248554913”, `CN(c1nc(NCCO)c2cnn(C)c2n1)C1CCS(=O)(=O)C1` (configuration not stated) showed a PXC50 of less than 4.

As for `COc1cc(NC(=O)c2cccs2)c2ncccc2c1`, under “MAX_EFFECT 11.11111111”, the PXC50 was less than 4.

Turning to `FC(F)(F)CCNCc1cc(Cl)cc(Cl)c1`, under “MAX_EFFECT 11.28107075”, the PXC50 was less than 2.7.

The compound `Cn1ncc2c(NCCO)nc(NCCc3ccccc3)nc21` yielded a PXC50 (MAX_EFFECT 11.85185185) of less than 4.

For the setting “MAX_EFFECT 17.00934579”, `COc1ccccc1NC(=O)Nc1cccc(N)c1` registered a PXC50 of less than 4.

For the setting “MAX_EFFECT 17.78202677”, `Clc1cc(Cl)cc(CNCC2CCOCC2)c1` returned a PXC50 of less than 2.7.

For the setting “MAX_EFFECT 18.9292543”, `Clc1cc(Cl)cc(NC2COC2)c1` returned a PXC50 of less than 2.7.

In the case of `COc1ccccc1NC(=O)NC1CCCCC1`, the PXC50 (MAX_EFFECT 21.47001934) was less than 4.

In turn, `C[C@H](CO)Nc1ccnc(Nc2cccc(F)c2)n1` yielded a PXC50 (MAX_EFFECT 26.58959538) of less than 4.

`C[C@@H](CO)Nc1ccnc(Nc2cccc(F)c2)n1`: the PXC50 (MAX_EFFECT 30.05780347) was less than 4.

As to `CCNc1nc(C#N)nc(Nc2ccccc2)n1`, where the note is “MAX_EFFECT 38.88888889”, the PXC50 is less than 4.

For `C[C@@H](CO)Nc1ccnc(Nc2ccc(F)c(F)c2)n1`, the PXC50 (MAX_EFFECT 40.46242775) is less than 4.

Where the note is “MAX_EFFECT 43.93063584”, `C[C@H](CO)Nc1ccnc(Nc2cccc(C(F)(F)F)c2)n1` registered a PXC50 of less than 4.

As to `Clc1cc(Cl)cc(CNCc2ccccn2)c1`, for the setting “MAX_EFFECT 45.69789675”, the PXC50 is less than 2.7.

Compound `Cn1ncc2c(NC3CC3)nc(Nc3ccc(F)c(F)c3)nc21` gave a PXC50 (MAX_EFFECT 47.9245283) of less than 4.

`Cc1nc(NCCS(N)(=O)=O)c2c(-c3ccccc3)csc2n1` came in with a PXC50 (MAX_EFFECT 6.870229008) of less than 4 and a PXC50 (MAX_EFFECT 12.34256927) of less than 4.

`COc1ccccc1NC(=O)Nc1ccn(C)n1`: the PXC50 (MAX_EFFECT 6.168224299) is less than 4.

Regarding `FC1(F)CCN(Cc2ccccn2)CC12CCN(c1ncccn1)C2` (configuration not stated), the PXC50 is, setting by setting: (MAX_EFFECT 3.628117914) less than 4; (MAX_EFFECT 16.82242991) less than 4.

Consider `Clc1ccccc1CN1CCc2nc(Nc3ccccc3)ncc2C1`, for which the PXC50 runs as follows: (MAX_EFFECT 23.92344498) less than 4; (MAX_EFFECT 25.2285192) less than 4.

For `OCCCNc1ccnc(Nc2ccc(F)c(F)c2)n1`, the PXC50 (BOTTOM 8.063501062, HILLSLOPE 0.925044522, MAX_EFFECT 61.50943396, TOP 93.0681126) worked out at 4.25.

The values are drawn from ChEMBL document CHEMBL3988442, “University of Dundee, Small-Polar-MMV Screening Library” (2021).
